Records with an inconclusive call do not appear. A call without a number means that no potency is given here. Activity calls are given as the source filed them. Calls follow the shape of the dose curve; as a rule, active = well fitted curve in the direction sought with a large enough effect; inconclusive = small, poorly fitted or top-dose-only effect, or another doubt; inactive = no such curve, though single readings can be large; an effect the other way counts as inactive or inconclusive.
Tests used:
[1] = qHTS assay for measurement of the activity of small molecule inhibitors on Zika virus induced Caspase-3 activity in human iPSC derived neural progenitor cells (hNPCs) (AID 1224857); also: nearly all actives have a fitted effect of over 65% in size
Method in brief: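 Caspase-3/7 induction by a 6-hour ZIKV infection was quantified with a luminescent Caspase-Glo 3/7 reagent incubated 30 minutes at room temperature. Compounds were preincubated with hNPCs for 1 hour; inhibition was calculated against uninfected and infected control wells.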

[2] = qHTS assay for measurement of the activity of small molecule inhibitors on Zika virus induced Caspase-3 activity in human astrocytoma cells (AID 1224859)
Method in brief: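 In SNB-19 cells plated at 250 cells/well and grown 16-20 h, compounds were applied 1 h before ZIKV (2 FFU/cell). Six hours later caspase-3/7 luminescence was recorded.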

[3] = NS1 protein of Zika virus - qHTS assay to identify small molecule inhibitors in human HEK 293 cells (AID 1347053); also: series mostly up to about 46 µM; nearly all actives have a fitted effect of over 55% in size
Method in brief: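 Inhibition of NS1 expression was scored in HEK 293 cells given compound 1 h ahead of MR766 virus (MOI = 0.5). Following 24 h at 37 C, two anti-NS1 antibodies generated a TR-FRET signal, scaled between uninfected and infected controls.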

[4] = qHTS of pediatric cancer cell lines to identify multiple opportunities for drug repurposing: Primary screen for TC32 cells (AID 1347089); also: nearly all actives have a fitted effect of over 60% in size
Method in brief: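 In the primary qHTS, MIPE compounds were tested at 11 concentrations (0.78 nM to 46 µM) and NPC compounds at 8 (0.59 nM to 46 µM) on TC32 cells for 48 h. CellTiter-Glo luminescence gave viability.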

[5] = qHTS of pediatric cancer cell lines to identify multiple opportunities for drug repurposing: Primary screen for DAOY cells (AID 1347090); also: nearly all actives have a fitted effect of over 55% in size; also: potency is read from the fitted curve at half-maximal effect
Method in brief: (§1)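 Cell viability, CellTiter-Glo luminescence; 500-1,000 cells/well, 8- or 11-point titration, 48 h compound exposure at 37 degrees C, 5% CO2. Controls: DMSO neutral, bortezomib 2.3 µM final as positive.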

[6] = qHTS of pediatric cancer cell lines to identify multiple opportunities for drug repurposing: Primary screen for SJ-GBM2 cells (AID 1347091)
Method in brief: as §1

[7] = qHTS of pediatric cancer cell lines to identify multiple opportunities for drug repurposing: Primary screen for A673 cells (AID 1347092); also: nearly all actives have a fitted effect of over 45% in size
Method in brief: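 48 h compound exposure, A673, 500-1,000 cells/well, 37 degrees C/5% CO2. MIPE: 11-point, 0.78 nM-46 µM; NPC: 8-point, 0.59 nM-46 µM (final). Readout CellTiter-Glo luminescence after 15 min RT.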

[8] = qHTS of pediatric cancer cell lines to identify multiple opportunities for drug repurposing: Primary screen for SK-N-MC cells (AID 1347093); also: series mostly up to about 46 µM
Method in brief: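 Metabolically active cells were quantified by ATP-dependent luminescence (CellTiter-Glo, 15 min at room temperature) following 48 h treatment. Cells had been plated at 500-1,000 per well and settled for 5 h beforehand.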

[9] = qHTS of pediatric cancer cell lines to identify multiple opportunities for drug repurposing: Primary screen for BT-37 cells (AID 1347094); also: series mostly up to about 57 µM
Method in brief: (§2)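 Phenotypic viability qHTS, 48 h compound exposure, CellTiter-Glo luminescence read-out; multi-concentration dosing so that potency and efficacy derive directly from the primary screen's curves.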

[10] = qHTS of pediatric cancer cell lines to identify multiple opportunities for drug repurposing: Primary screen for NB-EBc1 cells (AID 1347095)
Method in brief: as §2

[11] = qHTS of pediatric cancer cell lines to identify multiple opportunities for drug repurposing: Primary screen for U-2 OS cells (AID 1347096); also: nearly all actives have a fitted effect of over 50% in size
Method in brief: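 Cells (500-1,000/well) rested 5 h, then received compounds for 48 h; metabolically active cells were measured by CellTiter-Glo luminescence. Final concentrations spanned up to 46 µM (MIPE, 11-point) or 0.59 nM-46 µM (NPC, 8-point) in primary screens, 11-point in follow-ups.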

[12] = P-glycoprotein substrates identified in KB-8-5-11 adenocarcinoma cell line, qHTS therapeutic library screen (AID 1346987); also: series mostly up to about 44 µM; nearly all actives have a fitted effect of over 65% in size
Method in brief: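 KB-8-5-11, a colchicine-selected P-gp-overexpressing KB-3-1 subline, was grown without colchicine for the assay. Cells were seeded at 500 cells/well, dosed in concentration-response and incubated 72 h at 37 degree C, 5% CO2. Viability was read by CellTiter-Glo luminescence.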

[13] = qHTS of pediatric cancer cell lines to identify multiple opportunities for drug repurposing: Primary screen for Saos-2 cells (AID 1347097); also: nearly all actives have a fitted effect of over 40% in size
Method in brief: as §2

Q: Which Potency [1] does the source give for `COc1cc(OC)nc(O[C@H](C(=O)O)C(OC)(c2ccccc2)c2ccccc2)n1` here?
A: inactive

Q: And the outcome [2]?
A: inactive

Q: And the Potency [3]?
A: inactive

Q: What about the Potency [4] of the same compound?
A: inactive

Q: What about the Potency [5] of the same compound?
A: inactive

Q: And the Potency [6]?
A: inactive

Q: And the Potency [7]?
A: inactive

Q: And the Potency [8]?
A: inactive

Q: What about the Potency [9] of the same compound?
A: inactive

Q: What about the Potency [10] of the same compound?
A: inactive

Q: And the Potency [11]?
A: inactive

Q: What does the source list for `O=c1[nH]c(=O)n([C@H]2O[C@H](CO)[C@@H](O)[C@@H]2O)cc1/C=C\Br`?
A: Potency [1]: inactive; outcome [2]: inactive; Potency [3]: inactive; Potency [4]: inactive; Potency [5]: inactive; Potency [6]: inactive; Potency [7]: inactive; Potency [8]: inactive; Potency [9]: inactive; Potency [10]: inactive

Q: Which Potency [1] does the source give for `NCC(=O)O` here?
A: inactive

Q: What about the outcome [2] of the same compound?
A: inactive

Q: What about the Potency [12] of the same compound?
A: inactive

Q: What about the Potency [4] of the same compound?
A: inactive

Q: What about the Potency [5] of the same compound?
A: inactive

Q: What about the Potency [6] of the same compound?
A: inactive

Q: And the Potency [7]?
A: inactive

Q: And the Potency [9]?
A: inactive

Q: And the Potency [11]?
A: inactive

Q: And the Potency [13]?
A: inactive

Q: With `Cc1cccc(N(C)C(=S)Oc2ccc3c(c2)C2CCC3C2)c1` (stereo unspecified) as the compound, how does the Potency [1] read?
A: inactive

Q: What about the outcome [2] of the same compound?
A: inactive

Q: And the Potency [3]?
A: inactive

Q: And the Potency [4]?
A: inactive

Q: What about the Potency [5] of the same compound?
A: 26.6 µM (active)

From PubChem BioAssay (NCATS)
